# mHTT-CaM PPI inh: inhibitors of human mutant huntingtin-calmodulin interaction; P42858; AlphaScreen His-mHTT/GST-CaM binding, luminescence; inhibition, % at 15 µM; actives 3.6% (n = 190,000); AID 1671202
# Target sequence (P42858 whole entry, looked up, change not shown): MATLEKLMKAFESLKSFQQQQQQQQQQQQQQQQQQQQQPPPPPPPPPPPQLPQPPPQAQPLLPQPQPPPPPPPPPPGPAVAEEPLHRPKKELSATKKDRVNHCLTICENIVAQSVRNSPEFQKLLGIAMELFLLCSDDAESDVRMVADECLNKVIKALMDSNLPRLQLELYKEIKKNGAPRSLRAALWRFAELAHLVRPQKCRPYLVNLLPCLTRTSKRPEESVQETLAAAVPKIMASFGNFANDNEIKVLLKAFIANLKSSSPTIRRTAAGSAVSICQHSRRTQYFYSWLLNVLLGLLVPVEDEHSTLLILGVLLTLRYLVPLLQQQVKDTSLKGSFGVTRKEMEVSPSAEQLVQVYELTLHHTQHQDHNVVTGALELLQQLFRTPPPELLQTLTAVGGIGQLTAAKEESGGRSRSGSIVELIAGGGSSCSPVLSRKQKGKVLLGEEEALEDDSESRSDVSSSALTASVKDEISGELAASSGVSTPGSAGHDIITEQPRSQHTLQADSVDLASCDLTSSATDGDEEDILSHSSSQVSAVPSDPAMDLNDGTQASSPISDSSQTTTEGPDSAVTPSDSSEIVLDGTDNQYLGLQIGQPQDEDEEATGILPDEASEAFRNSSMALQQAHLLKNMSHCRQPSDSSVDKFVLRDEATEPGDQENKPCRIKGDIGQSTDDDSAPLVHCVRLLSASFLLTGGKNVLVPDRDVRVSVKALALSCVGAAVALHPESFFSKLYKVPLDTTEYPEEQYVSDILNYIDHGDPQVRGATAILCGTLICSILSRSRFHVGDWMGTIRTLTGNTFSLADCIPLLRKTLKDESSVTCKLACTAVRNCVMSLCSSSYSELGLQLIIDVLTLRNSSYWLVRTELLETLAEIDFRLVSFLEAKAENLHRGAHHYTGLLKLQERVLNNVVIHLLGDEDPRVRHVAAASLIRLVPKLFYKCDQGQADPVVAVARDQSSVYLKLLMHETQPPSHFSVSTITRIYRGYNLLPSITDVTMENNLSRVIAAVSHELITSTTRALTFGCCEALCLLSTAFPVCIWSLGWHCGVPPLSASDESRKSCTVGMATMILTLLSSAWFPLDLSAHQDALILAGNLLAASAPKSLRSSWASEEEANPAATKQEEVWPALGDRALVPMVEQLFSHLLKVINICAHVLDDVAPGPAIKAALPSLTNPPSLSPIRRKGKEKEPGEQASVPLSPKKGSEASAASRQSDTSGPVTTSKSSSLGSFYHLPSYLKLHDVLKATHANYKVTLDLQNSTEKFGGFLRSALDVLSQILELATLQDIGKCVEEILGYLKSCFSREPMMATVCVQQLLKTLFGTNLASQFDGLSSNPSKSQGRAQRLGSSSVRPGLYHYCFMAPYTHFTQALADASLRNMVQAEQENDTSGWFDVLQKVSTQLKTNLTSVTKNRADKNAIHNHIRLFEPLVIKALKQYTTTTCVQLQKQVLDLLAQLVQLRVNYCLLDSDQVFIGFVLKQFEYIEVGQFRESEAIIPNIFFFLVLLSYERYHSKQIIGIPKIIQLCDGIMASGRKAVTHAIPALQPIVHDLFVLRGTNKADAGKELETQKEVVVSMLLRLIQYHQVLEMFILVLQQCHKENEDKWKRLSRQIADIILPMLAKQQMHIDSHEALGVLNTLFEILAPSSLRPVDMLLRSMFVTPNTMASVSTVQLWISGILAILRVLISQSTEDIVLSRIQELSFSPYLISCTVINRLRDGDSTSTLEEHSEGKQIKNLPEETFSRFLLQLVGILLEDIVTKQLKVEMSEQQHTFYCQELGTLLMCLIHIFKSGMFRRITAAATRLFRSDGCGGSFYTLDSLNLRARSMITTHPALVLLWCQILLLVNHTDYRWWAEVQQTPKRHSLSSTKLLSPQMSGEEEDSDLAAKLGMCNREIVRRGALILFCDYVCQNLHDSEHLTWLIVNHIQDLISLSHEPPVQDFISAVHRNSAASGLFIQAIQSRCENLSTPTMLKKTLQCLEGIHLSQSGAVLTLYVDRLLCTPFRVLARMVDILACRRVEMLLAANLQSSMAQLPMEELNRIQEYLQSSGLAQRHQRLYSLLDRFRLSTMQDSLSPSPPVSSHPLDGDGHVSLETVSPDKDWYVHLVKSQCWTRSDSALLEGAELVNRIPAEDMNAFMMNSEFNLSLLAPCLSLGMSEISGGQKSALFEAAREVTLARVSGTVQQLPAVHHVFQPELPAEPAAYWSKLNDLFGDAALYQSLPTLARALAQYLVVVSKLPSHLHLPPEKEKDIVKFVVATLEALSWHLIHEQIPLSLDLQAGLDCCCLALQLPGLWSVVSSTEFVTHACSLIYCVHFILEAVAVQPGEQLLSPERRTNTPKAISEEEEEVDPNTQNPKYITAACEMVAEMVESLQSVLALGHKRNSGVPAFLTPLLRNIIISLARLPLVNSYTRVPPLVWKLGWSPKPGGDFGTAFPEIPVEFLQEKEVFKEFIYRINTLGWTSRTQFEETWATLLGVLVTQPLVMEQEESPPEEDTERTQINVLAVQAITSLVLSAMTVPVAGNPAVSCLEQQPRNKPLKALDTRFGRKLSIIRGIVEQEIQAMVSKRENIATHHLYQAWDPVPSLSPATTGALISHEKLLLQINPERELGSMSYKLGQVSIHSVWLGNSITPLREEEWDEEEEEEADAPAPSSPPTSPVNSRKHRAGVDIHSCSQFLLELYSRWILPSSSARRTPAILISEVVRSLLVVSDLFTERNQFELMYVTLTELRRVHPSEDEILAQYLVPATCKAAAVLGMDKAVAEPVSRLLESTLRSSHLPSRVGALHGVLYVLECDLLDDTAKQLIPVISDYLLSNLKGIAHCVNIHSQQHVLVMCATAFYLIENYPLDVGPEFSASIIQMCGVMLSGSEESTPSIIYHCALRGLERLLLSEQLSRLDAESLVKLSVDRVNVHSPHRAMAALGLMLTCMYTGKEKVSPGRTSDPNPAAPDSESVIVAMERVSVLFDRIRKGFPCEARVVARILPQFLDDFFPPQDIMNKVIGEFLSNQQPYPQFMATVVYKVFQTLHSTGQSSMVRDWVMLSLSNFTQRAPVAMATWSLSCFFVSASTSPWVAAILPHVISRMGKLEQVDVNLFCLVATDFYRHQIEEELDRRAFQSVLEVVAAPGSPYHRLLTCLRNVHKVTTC
# Pf apPOL block: Pf-apPOL DNA polymerase inhibition | AID 1794808 | inhibition, % at 10 µM | actives 0.25% (n = 210,000) | Recombinant Pf-apPOL, molecular beacon fluorescence, 1.5 h
# Hits are given with their value; i = inactive; nt = no result given; ! = not confirmed by another sample. The full list was thinned out, with hits kept by preference. Rule as the data show it: active = inhibition above about 50%; inactive = the rest.
SMILES,mHTT-CaM PPI inh,Pf apPOL block
O=[N+]([O-])c1ccc(-c2csc(N3CCCCC3)n2)cc1,i,i
CC(C)(C)c1ccc(C(=O)NCC(=O)N2CCN(c3ccccn3)CC2)cc1,i,i
Cn1c(Cl)cnc1C1CC(=O)c2cc(Cl)ccc2O1 (centres undefined),i,i
COc1ccc(-c2c([C@H]3[C@@H]4C=CCC[C@@]4(C)C(=O)N3Cc3ccccc3)ccc3ccccc23)cc1,58,i
O=C(O)C1Nc2c(O)cc(Cl)c([N+](=O)[O-])c2C2C=CCC12 (centres undefined),90.0,i
O=C(/C=C/c1ccccc1)NC(Nc1ccccc1)C(Cl)(Cl)Cl (centres undefined),96,i
O=C(O)CCC(=O)Nc1ccccc1Br,i,i
CCn1ncc(Cl)c1CNC(=S)NCCOC,i,nt
CN1C(=O)C2CCCCN2c2ccc(C(=O)N3CCN(c4ccccn4)CC3)cc21 (centres undefined),i,i
Cc1ccc(NC(=O)NC2CCN(c3ccccc3)C2=O)cc1F (centres undefined),i,i
CCN1CCn2c3c(c4cc(Cl)ccc42)CCCC31 (centres undefined),i,i
CC(C)(C)c1ccc(C(=O)Nc2ccc(-n3nc(C(C)(C)C)cc3C(C)(C)C)cc2)cc1,nt,i
O=C(O)C=Cc1ccc(Oc2ccccc2)nc1,nt,i
CC(=O)N1CCc2[nH]c3ccc(C(=O)N4CCN(Cc5cccc(F)c5)CC4)cc3c2C1,i,i
CC(C)c1ccc(-n2cnc3ccccc3c2=O)cc1,i,i
Cc1ccc(C)c(N2CCN(C(=O)c3ccc(-c4nccnc4N(C)C)cc3)CC2)c1,94,i
CCc1n[nH]c(CC)c1NC(=O)c1cccc(OC)c1,i,i
O=C1C(=Cc2ccc(Sc3ccccc3)o2)C(=O)c2ccccc21,i,i
O=[N+]([O-])c1ccccc1-c1ccc(CN2CCN(c3ccccc3F)CC2)o1,i,i
CSc1ccc(CNC(=O)c2cn3c(n2)CSCC3)cc1,i,i
Cc1ccccc1CS(=O)(=O)CCC(=O)NCCc1ccc(Cl)cc1,i,i
Cc1ccc(-c2c(C(=O)NCc3ccccc3)oc(=O)c3ccccc23)cc1,i,i
COCC(C)(O)CNC(=O)COc1ccccc1OC (centres undefined),i,i
Cc1ccc(O)c(N=Cc2cc(I)ccc2O)c1,63,i
Cc1ccc(OCc2nnc(SCC(=O)NCc3ccccc3)o2)cc1,i,i
SMILES,mHTT-CaM PPI inh,Pf apPOL block
CC(C)(C)OC(=O)N1CCC(CNS(=O)(=O)c2ccc3c(c2)OCCO3)CC1,nt,63.3!
CC(=O)c1cccc(NC(=O)C2CCN(C(=O)c3ccccc3C)CC2)c1,i,i
O=C(Nc1ccc2nc(-c3ccco3)c(-c3ccco3)nc2c1)N1CCN(c2ccccn2)CC1,66,i
CCCCN1CCc2nc(Nc3cc(OC)ccc3OC)ncc2C1,i,i
CC(C)(C)c1noc(-c2ccc(=O)n(Cc3ccc(Cl)cc3)n2)n1,i,i
OCCN1CCN(C2CCN(Cc3ccc(F)cc3)CC2)CC1,i,i
CC(C)(C)SCCNC(=O)c1ccccc1Cl,i,i
O=C(c1csc(-c2ccncc2)n1)N1CCN(c2cccc(C(F)(F)F)c2)CC1,63,i
O=C(O)c1ccc(Br)c(S(=O)(=O)N2CCCCC2)c1,i,i
CC(C)n1cc(C2=CCN(C(=O)Nc3ccc4c(c3)OCCO4)CC2)c2cccnc21,61,i
O=[N+]([O-])c1cccc(-c2csc(N=Nc3c(O)[nH]c4ccc(Br)cc34)n2)c1,nt,i
O=C(NCCc1csc2nc(-c3cccs3)nn12)C1CC(=O)N(c2ccccc2)C1 (centres undefined),i,i
O=[N+]([O-])c1ccc(CNc2ccc3c(c2)CCC3)s1,84,i
Cc1ccc(-c2ccc([C@H]3[C@@H]4C=CCC[C@@]4(C)C(=O)N3Cc3ccccc3)c(F)c2)cc1,i,i
COc1ccc(CC(=O)NC2=NC(=O)C(C)S2)cc1 (centres undefined),i,i
CCOc1cc(CNc2ccccc2SC)ccc1O,i,i
O=C(Nc1cccc(-c2ccc3nncn3n2)c1)c1cccc(C(F)(F)F)c1,i,i
Cn1cc(-c2nc(C(=O)NCc3ccc(F)cc3Cl)cs2)c2cccnc21,i,i
CN(C)CCNC(=O)c1ccc(-c2nc(-c3ccccc3)no2)cc1,i,i
Cc1ccc(Nc2nc(O)c(C3=c4cc(Br)ccc4=NC3=O)s2)cc1C,i,i
CC(=O)c1ccc2c(c1)C1C=CCC1C(c1ccc(Cl)cc1Cl)N2 (centres undefined),i,i
Cc1ccc(F)cc1S(=O)(=O)N1CCN(Cc2noc3ccccc23)CC1,i,i
COc1ccc(C=O)cc1CSC1=NCCS1,i,nt
Cc1ccc2cccc(SCC(=O)Nc3ccc(F)cc3)c2n1,i,i
c1ccc2c(Cc3c[nH]c4ccc(-c5ccncc5)cc34)c[nH]c2c1,100,i
SMILES,mHTT-CaM PPI inh,Pf apPOL block
CC1C2NC(=O)N(Cc3ccccc3)C1(C)Oc1ccccc12 (centres undefined),68.0,i
O=C(CSC1CCCC1)NCCn1nc(-c2cccs2)ccc1=O,i,i
O=C(C=Cc1ccc2ccccc2n1)c1cccc(O)c1,i,i
Cc1ccccc1NC1=CC(=NS(=O)(=O)c2ccc(F)cc2)c2ccccc2C1=O,96,i
CN(C)C(=O)c1ccc(NC(=O)CCc2ccccc2)cc1,i,i
COc1ccc(-c2coc3c4c(ccc3c2=O)OCN(c2cc(Cl)c(OC)cc2OC)C4)cc1,60.0,i
COc1ccc(N2C(=O)C3CCCN3C2c2ccc(N(C)C)cc2)cc1Cl (centres undefined),67.3,i
Cc1c(C)n(CC(O)CNc2ccccc2)c2ccccc12 (centres undefined),54.0,i
Cc1cn(-c2ccc(CNC(=O)C3CCCCC3)cc2)cn1,i,i
Oc1ccccc1C=Nc1ccc(F)cc1Br,nt,i
COc1cccc(/C=C2\CS/C(=C\c3cccc(OC)c3OC)C2=O)c1OC,53,i
CCCCN1C(=O)CN(C2CCCCC2)C(=O)C1c1ccc(OCCC)c(OC)c1 (centres undefined),53,i
COc1cc(Cl)cc(/C=C2\C(=O)NN(c3ccc(C)c(C)c3)C2=O)c1O,i,i
CCCc1[nH]nc(-c2ccccc2)c1NC(=O)C1CC1,i,i
Cc1ccc(OCC(=O)N2CCCCC2CCN2CCCCC2)cc1C (centres undefined),54.3,i
CC(C)(Oc1ccc(Cl)cc1)C(=O)N1CCN(c2ccc(F)cc2)CC1,94,i
Cc1ccc(C(=O)N2CCC(n3c(-c4ccco4)nc4cccnc43)C2)cc1C (centres undefined),72,i
Cc1cc2c(cc1C)NC(c1ccccc1Cl)C1=C(CC(C)(C)CC1=O)N2 (centres undefined),i,i
CC(=O)c1ccc(NS(=O)(=O)c2ccc(N/C=C/C(=O)c3cccs3)cc2)cc1,i,59.6
Cc1nnc2c3c4c(sc3n3c(C)nnc3n12)CCCCC4,i,i

# Screens as filed in PubChem.
